Test results from ChEMBL document CHEMBL3988442, “University of Dundee, Small-Polar-MMV Screening Library” (2021).
For some of these results: Potency and affinity values are given separately.

Legend:
[1] = biological target: T1, Methionyl-tRNA synthetase, putative (Leishmania donovani (strain BPK282A1)) (UniProt E9BF75); assay: Leishmania donovani Methionine tRNA synthetase (LdMetRS):v7. Dose response assay; type: functional; parameters: conc 80 nM, time 150 minutes
T1 sequence (whole entry): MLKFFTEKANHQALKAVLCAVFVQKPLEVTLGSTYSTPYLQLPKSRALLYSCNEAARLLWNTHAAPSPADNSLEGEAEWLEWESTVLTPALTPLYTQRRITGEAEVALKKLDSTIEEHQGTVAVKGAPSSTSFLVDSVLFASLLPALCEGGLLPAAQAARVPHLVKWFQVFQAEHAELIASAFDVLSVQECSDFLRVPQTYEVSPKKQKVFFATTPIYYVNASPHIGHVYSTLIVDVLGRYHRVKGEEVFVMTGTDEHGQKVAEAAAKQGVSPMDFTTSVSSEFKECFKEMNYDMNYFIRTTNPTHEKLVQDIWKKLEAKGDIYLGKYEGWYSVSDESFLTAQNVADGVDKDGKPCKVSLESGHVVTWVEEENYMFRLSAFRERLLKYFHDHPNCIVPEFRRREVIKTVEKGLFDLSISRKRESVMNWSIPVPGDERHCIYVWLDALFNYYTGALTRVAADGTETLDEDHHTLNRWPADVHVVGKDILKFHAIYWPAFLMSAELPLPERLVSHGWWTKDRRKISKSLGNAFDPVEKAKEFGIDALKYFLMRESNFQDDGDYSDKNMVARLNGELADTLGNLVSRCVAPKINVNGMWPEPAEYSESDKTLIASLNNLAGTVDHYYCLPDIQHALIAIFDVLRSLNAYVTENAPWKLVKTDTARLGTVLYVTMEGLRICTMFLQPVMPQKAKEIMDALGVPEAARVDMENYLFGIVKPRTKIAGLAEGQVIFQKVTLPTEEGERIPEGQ

[2] = biological target: Protein translocase subunit SecA (Escherichia coli (strain K12)) (UniProt P10408); assay: Assay to Identify E. coli SecA ATPase Inhibitors; type: functional; parameters: scale not given: direction of the effect not stated beside the values; conditions: 30 µM
Chain of Protein translocase subunit SecA (Escherichia coli (strain K12)) (P10408 whole entry): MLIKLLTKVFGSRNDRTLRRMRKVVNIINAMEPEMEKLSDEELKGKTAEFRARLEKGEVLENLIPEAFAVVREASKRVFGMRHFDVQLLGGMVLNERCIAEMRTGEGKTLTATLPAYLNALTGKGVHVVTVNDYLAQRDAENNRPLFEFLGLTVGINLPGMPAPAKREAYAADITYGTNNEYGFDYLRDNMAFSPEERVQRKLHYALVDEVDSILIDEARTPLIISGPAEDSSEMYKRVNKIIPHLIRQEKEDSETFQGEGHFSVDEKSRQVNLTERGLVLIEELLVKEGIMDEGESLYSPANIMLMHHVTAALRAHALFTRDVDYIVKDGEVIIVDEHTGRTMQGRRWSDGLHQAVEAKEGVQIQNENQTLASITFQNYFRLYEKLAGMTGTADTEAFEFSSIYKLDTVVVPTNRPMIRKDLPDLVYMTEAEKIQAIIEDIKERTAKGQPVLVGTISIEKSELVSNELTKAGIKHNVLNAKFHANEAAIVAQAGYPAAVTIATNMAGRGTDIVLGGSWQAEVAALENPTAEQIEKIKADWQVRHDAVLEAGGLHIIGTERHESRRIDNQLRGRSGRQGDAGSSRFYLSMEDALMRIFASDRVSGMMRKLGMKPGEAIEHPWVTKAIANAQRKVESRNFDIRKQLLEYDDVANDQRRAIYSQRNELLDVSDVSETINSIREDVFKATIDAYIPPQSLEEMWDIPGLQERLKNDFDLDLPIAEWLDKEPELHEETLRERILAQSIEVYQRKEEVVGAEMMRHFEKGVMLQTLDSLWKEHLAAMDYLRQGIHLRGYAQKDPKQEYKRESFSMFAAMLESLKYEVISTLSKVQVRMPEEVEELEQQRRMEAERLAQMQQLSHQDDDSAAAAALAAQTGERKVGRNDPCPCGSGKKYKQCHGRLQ

[3] = biological target: T2, Ubiquitin-activating enzyme e1, putative (Leishmania donovani (strain BPK282A1)) (UniProt E9BSI1); assay: Leishmania donovani Ubiquitin Activating Enzyme (LdE1); type: functional; parameters: scale not given: direction of the effect not stated beside the values; conditions: 30 µM
T2 sequence (whole entry): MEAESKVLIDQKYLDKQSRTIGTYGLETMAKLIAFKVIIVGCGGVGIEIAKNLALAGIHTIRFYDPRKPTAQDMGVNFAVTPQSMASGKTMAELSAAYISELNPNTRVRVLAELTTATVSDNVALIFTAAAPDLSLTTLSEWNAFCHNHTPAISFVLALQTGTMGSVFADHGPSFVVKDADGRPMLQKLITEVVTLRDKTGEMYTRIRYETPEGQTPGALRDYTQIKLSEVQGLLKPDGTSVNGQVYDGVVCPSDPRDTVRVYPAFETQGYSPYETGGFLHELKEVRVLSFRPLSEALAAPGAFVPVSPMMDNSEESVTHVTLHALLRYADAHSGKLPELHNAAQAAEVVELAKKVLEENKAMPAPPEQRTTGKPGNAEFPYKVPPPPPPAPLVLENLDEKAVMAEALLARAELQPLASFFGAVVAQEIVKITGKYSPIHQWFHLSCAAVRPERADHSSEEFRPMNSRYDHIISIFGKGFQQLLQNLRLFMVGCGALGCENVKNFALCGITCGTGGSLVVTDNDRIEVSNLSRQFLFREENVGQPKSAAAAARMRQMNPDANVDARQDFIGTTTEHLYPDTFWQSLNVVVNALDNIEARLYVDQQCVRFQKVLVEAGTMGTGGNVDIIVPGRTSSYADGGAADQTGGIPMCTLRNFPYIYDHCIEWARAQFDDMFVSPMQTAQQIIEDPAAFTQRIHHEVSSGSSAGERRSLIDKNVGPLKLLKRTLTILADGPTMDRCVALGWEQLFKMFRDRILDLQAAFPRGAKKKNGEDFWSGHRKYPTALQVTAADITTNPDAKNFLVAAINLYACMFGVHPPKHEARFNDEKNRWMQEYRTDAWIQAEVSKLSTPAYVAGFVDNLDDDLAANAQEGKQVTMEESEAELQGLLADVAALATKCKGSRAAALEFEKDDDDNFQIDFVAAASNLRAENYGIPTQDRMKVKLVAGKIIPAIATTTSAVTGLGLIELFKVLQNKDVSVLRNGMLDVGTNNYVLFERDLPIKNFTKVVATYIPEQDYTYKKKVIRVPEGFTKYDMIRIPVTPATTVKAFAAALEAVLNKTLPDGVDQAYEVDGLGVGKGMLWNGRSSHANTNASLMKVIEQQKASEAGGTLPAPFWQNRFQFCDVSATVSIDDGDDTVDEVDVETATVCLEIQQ

[4] = biological target: Sialic acid-binding Ig-like lectin 9 (Homo sapiens) (UniProt Q9Y336); assay: Hs-Siglec9 ALPHAscreen SOP 20170721; parameters: scale not given: direction of the effect not stated beside the values; conditions: 10 µM
Chain of Sialic acid-binding Ig-like lectin 9 (Homo sapiens) (Q9Y336 whole entry): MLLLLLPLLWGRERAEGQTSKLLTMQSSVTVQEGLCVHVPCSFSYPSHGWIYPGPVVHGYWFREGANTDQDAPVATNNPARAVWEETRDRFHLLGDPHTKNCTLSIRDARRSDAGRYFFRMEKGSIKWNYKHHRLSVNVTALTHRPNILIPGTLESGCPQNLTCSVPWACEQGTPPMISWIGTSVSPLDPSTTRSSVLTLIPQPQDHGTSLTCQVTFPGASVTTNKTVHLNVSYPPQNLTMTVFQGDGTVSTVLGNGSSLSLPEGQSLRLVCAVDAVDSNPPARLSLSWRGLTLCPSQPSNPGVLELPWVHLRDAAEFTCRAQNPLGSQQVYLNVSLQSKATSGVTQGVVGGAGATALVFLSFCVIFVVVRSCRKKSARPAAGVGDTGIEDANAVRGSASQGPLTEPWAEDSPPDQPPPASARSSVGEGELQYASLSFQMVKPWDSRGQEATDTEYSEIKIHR

Trypanosoma cruzi = assay: Trypanosoma cruzi phosphomannomutase and mannose-1-phosphate guanylyltransferase assay; type: functional; parameters: scale not given: direction of the effect not stated beside the values; conditions: 10 µM
[5] = biological target: T3, Arginase-2, mitochondrial (Homo sapiens) (UniProt P78540); assay: in vitro enzyme assay to detect the production of urea directly proportional to the activity of Arginase II; type: functional; parameters: scale not given: in the data most compounds retested in dose-response had high values; conditions: 33.3 µM
T3 sequence (whole entry): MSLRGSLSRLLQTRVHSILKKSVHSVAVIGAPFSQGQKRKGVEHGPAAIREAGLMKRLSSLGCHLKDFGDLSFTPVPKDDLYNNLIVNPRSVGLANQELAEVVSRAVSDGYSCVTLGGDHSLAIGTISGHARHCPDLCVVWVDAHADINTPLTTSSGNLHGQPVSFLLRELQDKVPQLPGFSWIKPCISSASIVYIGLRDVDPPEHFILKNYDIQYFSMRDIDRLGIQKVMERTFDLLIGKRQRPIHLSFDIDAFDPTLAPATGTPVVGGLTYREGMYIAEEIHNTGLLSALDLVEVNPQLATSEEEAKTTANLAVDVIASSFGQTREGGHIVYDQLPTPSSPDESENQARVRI

[6] = biological target: T4, Proteasome subunit beta (Trypanosoma cruzi) (UniProt O96673); assay: Trypanosoma cruzi proteasome chymotrypsin-like activity (TcProtChymo) assay.; type: functional; parameters: scale not given: in the data most compounds retested in dose-response had high values; conditions: 9.37 µM
T4 sequence (whole entry): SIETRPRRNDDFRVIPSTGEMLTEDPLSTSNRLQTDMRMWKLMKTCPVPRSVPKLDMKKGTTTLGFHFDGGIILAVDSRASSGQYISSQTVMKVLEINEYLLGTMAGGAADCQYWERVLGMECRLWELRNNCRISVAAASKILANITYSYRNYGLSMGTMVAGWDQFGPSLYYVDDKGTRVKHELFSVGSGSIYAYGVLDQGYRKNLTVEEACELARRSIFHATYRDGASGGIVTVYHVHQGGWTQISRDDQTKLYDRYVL

Homo sapiens = species: Homo sapiens; assay: To identify inhibition of the IFN signalling (Jak-Stat) pathway via expression of an eGFP reporter gene under the control of an IFN-stimulated response element (ISRE) containing MxA promoter.; type: functional; parameters: scale not given: direction of the effect not stated beside the values; conditions: 30 µM
[7] = biological target: T5, Tyrosyl-tRNA synthetase, putative (Trypanosoma cruzi (strain CL Brener)) (UniProt Q4DSP6); assay: Trypanosoma cruzi tyrosyl tRNA synthetase (TcYRS) _High Tyrosine SOP; type: functional; parameters: scale not given: in the data most compounds retested in dose-response had high values; conditions: 30 µM
T5 sequence (whole entry): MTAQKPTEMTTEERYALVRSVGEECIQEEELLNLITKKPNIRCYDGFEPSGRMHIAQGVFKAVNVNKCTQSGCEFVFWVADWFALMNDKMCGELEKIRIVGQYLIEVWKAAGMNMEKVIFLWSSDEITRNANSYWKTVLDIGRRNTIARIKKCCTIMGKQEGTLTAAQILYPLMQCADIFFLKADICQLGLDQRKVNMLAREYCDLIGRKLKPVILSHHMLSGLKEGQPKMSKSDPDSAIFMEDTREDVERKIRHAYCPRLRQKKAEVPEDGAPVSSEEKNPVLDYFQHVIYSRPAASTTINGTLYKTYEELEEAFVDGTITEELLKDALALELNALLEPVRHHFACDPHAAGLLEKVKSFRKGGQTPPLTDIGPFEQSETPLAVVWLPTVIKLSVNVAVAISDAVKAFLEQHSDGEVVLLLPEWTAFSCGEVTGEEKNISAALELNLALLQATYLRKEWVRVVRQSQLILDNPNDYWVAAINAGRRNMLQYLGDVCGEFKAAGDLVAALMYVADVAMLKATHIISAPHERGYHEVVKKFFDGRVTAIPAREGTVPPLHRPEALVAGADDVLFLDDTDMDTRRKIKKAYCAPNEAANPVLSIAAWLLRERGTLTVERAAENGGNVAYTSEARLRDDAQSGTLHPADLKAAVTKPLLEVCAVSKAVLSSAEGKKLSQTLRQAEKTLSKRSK

[8] = biological target: T5, Tyrosyl-tRNA synthetase, putative (Trypanosoma cruzi (strain CL Brener)); assay: Trypanosoma cruzi tyrosyl tRNA synthetase (TcYRS) SOP; type: functional; parameters: scale not given: direction of the effect not stated beside the values; conditions: 30 µM
[9] = biological target: Chromo domain-containing protein 1 (Saccharomyces cerevisiae (strain ATCC 204508 / S288c) (Baker's yeast)) (UniProt P32657); assay: ScCHD-1 Enzyme Inhibition Assay; type: functional; parameters: scale not given: in the data most compounds retested in dose-response had high values; conditions: 30 µM
Chain of Chromo domain-containing protein 1 (Saccharomyces cerevisiae (strain ATCC 204508 / S288c) (Baker's yeast)) (P32657 whole entry, the tested form may be a part): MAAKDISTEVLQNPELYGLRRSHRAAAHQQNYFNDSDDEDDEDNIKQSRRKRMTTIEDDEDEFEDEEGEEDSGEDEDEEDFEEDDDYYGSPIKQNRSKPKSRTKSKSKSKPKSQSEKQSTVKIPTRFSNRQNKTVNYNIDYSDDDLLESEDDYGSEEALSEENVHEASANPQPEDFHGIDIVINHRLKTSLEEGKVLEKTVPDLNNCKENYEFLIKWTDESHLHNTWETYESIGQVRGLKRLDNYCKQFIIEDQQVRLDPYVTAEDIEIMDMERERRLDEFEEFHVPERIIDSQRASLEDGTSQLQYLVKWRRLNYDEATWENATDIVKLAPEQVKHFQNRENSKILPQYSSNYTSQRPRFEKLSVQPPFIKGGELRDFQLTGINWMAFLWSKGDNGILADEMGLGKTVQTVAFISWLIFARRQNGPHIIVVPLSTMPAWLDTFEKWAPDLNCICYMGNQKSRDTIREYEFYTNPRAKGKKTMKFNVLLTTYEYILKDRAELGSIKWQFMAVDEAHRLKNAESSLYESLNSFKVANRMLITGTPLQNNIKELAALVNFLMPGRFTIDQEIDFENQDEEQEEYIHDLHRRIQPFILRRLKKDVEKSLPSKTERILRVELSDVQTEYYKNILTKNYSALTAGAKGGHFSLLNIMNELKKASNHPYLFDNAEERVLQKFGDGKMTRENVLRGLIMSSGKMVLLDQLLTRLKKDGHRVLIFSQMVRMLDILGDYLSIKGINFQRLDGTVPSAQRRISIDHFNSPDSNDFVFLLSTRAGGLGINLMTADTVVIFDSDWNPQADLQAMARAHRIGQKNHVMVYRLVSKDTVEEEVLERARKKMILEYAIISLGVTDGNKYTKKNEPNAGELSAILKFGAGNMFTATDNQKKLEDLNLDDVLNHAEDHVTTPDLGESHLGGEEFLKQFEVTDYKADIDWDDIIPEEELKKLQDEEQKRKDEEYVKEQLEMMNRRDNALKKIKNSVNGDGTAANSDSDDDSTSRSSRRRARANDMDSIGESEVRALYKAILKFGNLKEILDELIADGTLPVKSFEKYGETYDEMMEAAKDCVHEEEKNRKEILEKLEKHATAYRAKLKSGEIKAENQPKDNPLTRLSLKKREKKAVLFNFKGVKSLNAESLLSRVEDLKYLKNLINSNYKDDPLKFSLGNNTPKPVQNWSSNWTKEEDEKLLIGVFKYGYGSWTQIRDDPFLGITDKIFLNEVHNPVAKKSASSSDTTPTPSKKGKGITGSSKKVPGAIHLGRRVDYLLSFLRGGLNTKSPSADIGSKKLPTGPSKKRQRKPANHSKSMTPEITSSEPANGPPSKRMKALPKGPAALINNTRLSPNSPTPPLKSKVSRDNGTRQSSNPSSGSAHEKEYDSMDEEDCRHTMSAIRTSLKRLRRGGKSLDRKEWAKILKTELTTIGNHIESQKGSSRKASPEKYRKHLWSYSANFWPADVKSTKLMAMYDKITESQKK

[10] = biological target: AMP-activated protein kinase, AMPK (Homo sapiens) (UniProt P54646+O43741+P54619+Q9UGJ0+Q9Y478+Q13131+Q9UGI9); assay: AMP-dependent Kinase enzyme assay. An in vitro enzyme assay that detects ADP turnover that is directly proportional to AMPK activity. This uses naive AMPK that is activated during the assay with MK-8722; type: functional; parameters: scale not given: direction of the effect not stated beside the values; conditions: 30 µM

SMILES	PXC50 ([1]; BOTTOM 0.467703885, HILLSLOPE 1.411799655, MAX_EFFECT 58.90736342, TOP 70.88537837)	PXC50 ([1]; BOTTOM 3.025092892, HILLSLOPE 1.100251625, MAX_EFFECT 63.9084507, TOP 101.8817942)	PXC50 ([1]; BOTTOM 3.903834548, HILLSLOPE 2.10176548, MAX_EFFECT 63.76811594, TOP 66.05792102)	PXC50 ([1]; BOTTOM -3.956247574, HILLSLOPE 1.036561065, MAX_EFFECT 73.83512545, TOP 100.0)	PXC50 ([1]; BOTTOM -4.174046537, HILLSLOPE 0.97706716, MAX_EFFECT 63.03630363, TOP 100.0)	Percent Effect [2]	Percent Effect [3]	Percent Effect [4]	Percent Effect (Trypanosoma cruzi)	Percent Effect [5]	Percent Effect [6]	Percent Effect (Homo sapiens)	Percent Effect [7]	Percent Effect [8]	Percent Effect [9]	PXC50 ([1]; MAX_EFFECT 6.650831354)	PXC50 ([1]; MAX_EFFECT 15.31690141)	Percent Effect [10]
O=C(NC1CC1)c1ccc2ccc(N3CCN(CC4CC4)CC3)n2c1	4.49	4.18	4.72	4.45	4.22	0.138%	9.09%	0.503%	7.69%	-1.37%	9.19%	-15.1%	45.4%	22.5%	-3.97%			
Cn1cc(CN2CCC(F)(F)C3(CCN(c4cnccn4)C3)C2)cn1 (stereo not drawn)						-4.19%	2.7%	-1.14%	0%	4.17%	-3.47%	5.63%	8.91%	8.54%	-4.16%	< 4	< 4	6.66%
